In the library only some 4% were active in any assay of this set; here they are far more common.
KKLEB cytotox: CF airway cell cytotoxicity counter-screen. KKLEB CF airway cells viability, ATPlite luminescence, overnight; hits give low values; cells stimulated with P. aeruginosa culture filtrate. actives 0.36% (n = 360,000). activity change (cytotoxicity), % at 5 µM. AID 602141;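 active = corrected activity change at or below -50% at 5 µM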
Peg3 promoter: inhibitors of Peg3 promoter. actives 1.7% (n = 360,000). inhibition, % at 20 µM. HeLa PEG-Prom luciferase reporter, luminescence, overnight;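 active = inhibition of at least 50% at 20 µM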
HIF-2a block: HIF-2a inhibition. 786-0 RCC cells HIF-2a reporter, luciferase luminescence, overnight. inhibition, % at 18.8 µM. actives 0.72% (n = 360,000). AID 624352;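 active = inhibition of the luminescence signal of 40% or more relative to plate controls, in a single-dose primary screen at 18.75 µM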
CF NFkB inh: inhibitors of cystic fibrosis induced NF-kB; KKLEB NF-kB-GFP reporter, PAF-induced, GFP fluorescence overnight; inhibition, % at 5 µM; actives 0.86% (n = 360,000); AID 588850;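 active = at least 50% inhibition at 5 µM, scaled per plate between neutral and stimulator controls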;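 note: PAF is a Pseudomonas aeruginosa culture filtrate used as stimulus; plate controls were PAF-stimulated DMSO wells for no effect and unstimulated DMSO wells for full effect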
TROY signal inh: inhibitors of TROY-dependent NF-kB signaling; Q293 LMP1-TROYcd NF-kB luciferase reporter, 4 h; inhibition, % at 10 µM; actives 0.98% (n = 360,000); AID 1347056;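 active = compounds whose plate-normalised and pattern-corrected inhibition of the luciferase reporter signal at the single screening dose is 50% or more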
TWEAK Fn14 block: TWEAK-Fn14 signaling inhibition | TWEAK-stimulated Fn14 reporter cells, luciferase luminescence, 8 h | actives 2% (n = 360,000) | AID 1159606 | inhibition, % at 10 µM; in the data active = inhibition above about 50%
CF NFkB conf: confirmation of cystic fibrosis induced NF-kB inhibitors; shares compounds with CF NFkB inh; actives 64% (n = 1,300); AID 602472; inhibition, % at 5 µM; KKLEB CF airway cells, PAF-induced NF-kB-GFP fluorescence, overnight; in the data active = inhibition above about 40%;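 note: stimulus PAF is a Pseudomonas aeruginosa filtrate and not platelet activating factor; plate controls were DMSO wells with stimulus for no effect and unstimulated DMSO wells for full effect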
Numbers without * were called inactive; . = no result shown.

SMILES | KKLEB cytotox | Peg3 promoter | HIF-2a block | CF NFkB inh | TROY signal inh | TWEAK Fn14 block | CF NFkB conf
CC(=O)Nc1ccc(-c2ccnc3c2CC(C(=O)NCc2ccccc2)O3)cc1 (centres undefined) | -24 | -20 | 17 | 56* | 7 | 48 | 49*
Cc1ccc(NC(=O)[C@@H]2O[C@H](CO)[C@H](O)[C@H](O)[C@H]2O)cc1C(F)(F)F | 0 | 2 | -11 | 2 | 4 | 6 | .
O=C(N/N=C/c1ccc(OC(F)F)cc1OC(F)F)c1ccc(Br)cc1 | -2 | 8 | 8 | 9 | -8 | -28 | .
CC(=O)c1ccc(N2CCN(C(=O)CCS(=O)(=O)c3ccc4c(c3)NC(=O)CS4)CC2)cc1 | -9 | 2 | -25 | 5 | -26 | -10 | .
COc1ccc(NC(=O)N(C)[C@H]2C[C@H]3c4[nH]c5ccc(-c6ccc(OC)cc6)cc5c4CCN3C(=O)[C@H]2[C@H](C)O)cc1 | -6 | 46 | -52 | 13 | -7 | 16 | .
CNc1ccccc1C(=O)OC(C)C(=O)Nc1ccc(Cl)cn1 (centres undefined) | -8 | 100* | -186 | 69* | 16 | 26 | 34
COc1nc(NCCc2ccc(OC)c(OC)c2)nc(OC)n1 | 2 | 8 | 13 | 1 | -2 | -12 | .
CCOC(=O)C1CCN(c2ncnc3c2cnn3C)CC1 | 6 | 8 | 13 | -2 | 10 | 8 | .
O=C(N/N=C/c1ccccc1Cl)c1[nH]c2ccc(Br)cc2c1-c1ccccc1 | -14 | 14 | 13 | 63* | 21 | 38 | 76*
CCN(CC)c1ccc(C=Nc2cccc(S(=O)(=O)N3CCOCC3)c2)c(O)c1 | -3 | 2 | 4 | -21 | 10 | 2 | .
CC(C)(C)OC(=O)NCC(=O)Oc1cc2oc(=O)cc(-c3ccccc3)c2cc1Cl | 1 | 6 | 13 | 53* | 48 | 80* | 90*
Nc1ncnc(NC2CCS(=O)(=O)C2)c1[N+](=O)[O-] (centres undefined) | -6 | -25 | 11 | 52* | 19 | 20 | 35
Cc1noc(C)c1COC(=O)c1cc2c(C)nn(-c3ccc(F)cc3)c2s1 | -31 | 14 | 21 | 51* | -4 | 0 | 8
O=C(Oc1ccc(F)cc1C(=O)/C=C/c1cccs1)c1cccc([N+](=O)[O-])c1 | 1 | 18 | 28 | 50* | 10 | 7 | 60*
CCn1c(SCC(=O)Nc2ccccc2OC)nc2ccccc2c1=O | -2 | 23 | 24 | -5 | 0 | 12 | .
C/C(=C\[C@@H](NP(=O)(c1ccccc1)c1ccccc1)c1ccccc1)CO[Si](c1ccccc1)(c1ccccc1)C(C)(C)C | -33 | 17 | 3 | 54* | -16 | 1 | 31
COc1cccc(-c2nnn(CC(=O)N3CCCCC3)n2)c1 | -19 | -55 | -85 | 0 | -17 | -16 | .
CCN1CCN(Cc2ccc(NC(=O)c3ccc(C)c(NC(=O)C(=O)c4c[nH]c5ccccc45)c3)cc2C(F)(F)F)CC1 | -10 | 97* | 11 | 70* | -24 | -93 | 71*
COc1ccc(N(CC(=O)NC2CCCC2)C(=O)c2ccc(C)s2)cc1OC | 4 | 3 | 7 | -9 | 4 | 27 | .
CCNc1nc(NCC)n2c(SCC(=O)Nc3cccc(Cl)c3)nnc2n1 | -5 | 18 | -14 | 13 | -14 | -10 | .
COc1ccc(OC)c(C2CC(=O)c3c([nH]c(C(=O)OC(C)C)c3C)C2)c1 (centres undefined) | -12 | -30 | -38 | 61* | -18 | 50 | 86*
CCOc1ccc(S(=O)(=O)N(C)c2ccc(OCC(=O)NC3=NCCS3)cc2)cc1 | 2 | 3 | 5 | -20 | -19 | 9 | .
Cc1[nH]nc2ncc(C(=O)c3ccccc3O)cc12 | -13 | 26 | 10 | 86* | 49 | 59* | 94*
CC(C)[C@H](CO)Nc1nc(NCc2ccc(S(N)(=O)=O)cc2)c2ncn(C(C)C)c2n1 | -16 | 21 | 24 | 71* | 15 | 27 | 104*
CCC(=O)Nc1nc(C)c(-c2csc(Nc3cccc(C(=O)O)c3)n2)s1 | 10 | -39 | -14 | 4 | -23 | 2 | .
SMILES | KKLEB cytotox | Peg3 promoter | HIF-2a block | CF NFkB inh | TROY signal inh | TWEAK Fn14 block | CF NFkB conf
CCC(Oc1ccccc1)C(=O)Nc1ncc([N+](=O)[O-])s1 (centres undefined) | -3 | -1 | -77 | 50* | 48 | 8 | 46*
CCOc1ccc(-n2c(C)c(C(C)=O)c3cc(O)ccc32)cc1 | 2 | 12 | 32 | 57* | 35 | 64* | 84*
COc1cc(C(=O)NC2CCN(C)CC2)ccc1Nc1ncc2c(n1)N(CCc1ccccc1)CCC(=O)N2C | -23 | -64 | -76 | -136 | -14 | 0 | .
COc1ccc(Nc2nc(-c3cccs3)nc3ccccc23)cc1S(=O)(=O)N1CCOCC1 | -36 | 55* | -83 | 90* | 27 | 97* | 103*
COc1c(Cl)cc(Cl)cc1/C=N/NC(=O)c1nnn(-c2nonc2N)c1CN1CCC(C)CC1 | 15 | 0 | 10 | 8 | -9 | -13 | .
Cc1cccc(-n2c(SCC(=O)NCC3CCCO3)nc3ccccc3c2=O)c1C (centres undefined) | 10 | 15 | 8 | -23 | 5 | 12 | .
Cc1ccc(N(C)C(=O)c2cc(S(=O)(=O)N3CCCCC3)c[nH]2)cc1 | 1 | 14 | 10 | 50* | 13 | 15 | 56*
C#CCOCCOCCOCCNc1nc(N2CCN(C(=O)[C@H](CCCCN)n3cc([C@@H](N)CO)nn3)CC2)nc(N2CCN(C(=O)[C@H](CCCCN)n3cc([C@@H](N)CC(C)C)nn3)CC2)n1 | -1 | -4 | 2 | 1 | -15 | 10 | .
COc1ccc(/C=C/C(=O)c2cc(F)ccc2OC(=O)c2ccccc2C)cc1OC | -27 | 19 | 25 | 54* | 24 | 53* | 45*
COc1ccc(Cl)cc1C(=O)Nc1ccc(NC(C)=O)cc1 | 2 | -11 | -23 | -9 | -32 | -2 | .
Cn1cccc1C(=O)NC(=O)COC(=O)c1ccc(S(C)(=O)=O)c([N+](=O)[O-])c1 | -18 | 102* | 36 | 67* | 30 | 96* | 59*
CCOC(=O)c1sc(NC(=O)c2cccc(S(=O)(=O)N3CCc4ccccc43)c2)c(C#N)c1C | -32 | 40 | -16 | 61* | 53* | 48 | 66*
CCN(CC)c1ncnc2ccc(Br)cc12 | -17 | 15 | 19 | 71* | 35 | 50 | 40*
Cc1cccc(N2C(=O)CC(Sc3nc(C)cc(C)n3)C2=O)c1 (centres undefined) | 6 | 11 | 4 | 1 | -2 | 0 | .
NC(=O)N/N=C/c1c(Sc2nnnn2-c2ccccc2)nc2ccccn2c1=O | -38 | 103* | 3 | 71* | -6 | 96* | 72*
NC(=O)C1CCN(C(=O)c2ccc(NS(=O)(=O)c3ccc(Br)s3)cc2)CC1 | -12 | -2 | -2 | 5 | -9 | -16 | .
CCC(CO)Oc1cc(NCc2ccc(Cl)cc2Cl)c2ncn(C(C)C)c2c1 (centres undefined) | -2 | 14 | 20 | 60* | 21 | 18 | 45*

Screening data from PubChem.
